Reference: PubChem BioAssay AID1159580 (chemical genetic matrix, 2015)
Hit rate of the full screen: of about 5,500 compounds, about 2,000 (36%) were called active. About 18% were inconclusive and are not listed. Cut-off read from the data, not from the text of the source: active = normalized growth mostly below about 0.91 (no sharp cut-off); inconclusive = no clear call, values can overlap the other calls; inactive = mostly above about 0.92. Some of the results follow.

Test: chemical genetic growth profiling, strain panel (AID 1159580);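 note: tested at 20 µM; growth read once vehicle control cultures reached saturation at 30 °C; 1 = growth at the plate median or of vehicle wells; lower values mean less growth of the strain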
Settings: S. cerevisiae deletion strains, growth OD
[1] = locus YAL040C, strain CLN3, hits give low values
[2] = locus YCL061C, strain MRC1 (second series), hits give low values
[3] = locus YDR363W, strain ESC2, hits give low values
[4] = locus YER002W, strain NOP16, hits give low values
[5] = locus YNL175C, strain NOP13, hits give low values
[6] = locus YNL197C, strain WHI3, hits give low values
[7] = locus YNL224C, strain SQS1, hits give low values
[8] = locus YOR083W, strain WHI5 (second series), hits give low values

Measured: normalized growth

Nc1nc(Nc2ccccc2)nc2c1ncn2[C@@H]1O[C@H](CO)[C@H](O)C1O (stereo partly drawn)
inactive: locus YAL013W, strain DEP1, hits give low values 0.982 | [1] 1.05 | [2] 0.999 | locus YDR150W, strain NUM1, hits give low values 0.999 | [3] 1.02 | [4] 1 | locus YMR263W, strain SAP30, hits give low values 1 | locus YMR307W, strain GAS1, hits give low values 1 | [5] 1.01 | [6] 1.01 | [7] 1.01 | [8] 1.02

N[C@H](C(=O)O)c1cc(O)cc(O)c1
inactive: [1] 0.975 | [2] 0.995 | [3] 0.949 | [4] 0.985 | [5] 1.02 | [6] 0.996 | [7] 1.01 | locus YNL322C, strain KRE1, hits give low values 0.982 | [8] 0.999 | locus YPL055C, strain LGE1, hits give low values 0.956 | locus YPL241C, strain CIN2, hits give low values 0.991

C[C@H]1O[C@H](OC2[C@@H](O)[C@@H](O)C(O)[C@H](O)[C@H]2O)[C@@H](N)C[C@@H]1N=C(N)C(=O)O (stereo partly drawn)
inactive: locus YAL021C, strain ccr4, hits give low values 0.989 | locus YAL026C, strain drs2, hits give low values 0.995 | locus YAL030W, strain snc1, hits give low values 1 | locus YBL061C, strain skt5, hits give low values 0.996 | locus YBR009C, strain hhf1, hits give low values 1.05 | locus YBR023C, strain chs3, hits give low values 0.99 | locus YBR171W, strain sec66, hits give low values 0.911 | locus YBR231C, strain swc5, hits give low values 0.999 | locus YBR279W, strain paf1, hits give low values 0.986 | locus YCL011C, strain gbp2, hits give low values 0.979 | locus YCL016C, strain dcc1, hits give low values 1 | locus YCL061C, strain MRC1, hits give low values 0.999 | locus YCL069W, strain vba3, hits give low values 1 | locus YCR088W, strain abp1, hits give low values 0.983 | locus YDL005C, strain med2, hits give low values 0.986 | locus YDL040C, strain nat1, hits give low values 0.992 | locus YDR001C, strain nth1, hits give low values 0.985 | locus YDR069C, strain doa4, hits give low values 0.999 | locus YDR137W, strain rgp1, hits give low values 0.937 | locus YDR159W, strain sac3, hits give low values 0.993 | locus YDR195W, strain ref2 1.02 | locus YDR297W, strain sur2, hits give low values 0.988 | locus YDR334W, strain swr1, hits give low values 0.965 | locus YDR335W, strain msn5, hits give low values 0.975 | locus YDR392W, strain spt3, hits give low values 0.882 | locus YEL003W, strain gim4, hits give low values 0.981 | locus YEL037C, strain rad23, hits give low values 0.994 | locus YEL061C, strain CIN8 (second series), hits give low values 0.993 | locus YER015W, strain faa2, hits give low values 0.995 | locus YER016W, strain bim1, hits give low values 0.991 | locus YER111C, strain swi4, hits give low values 0.995 | locus YER155C, strain BEM2 (second series), hits give low values 1.02 | locus YFR010W, strain ubp6, hits give low values 0.979 | locus YGL167C, strain pmr1, hits give low values 0.986 | locus YGL173C, strain kem1, hits give low values 0.994 | locus YGL227W, strain vid30, hits give low values 1 | locus YGL240W, strain doc1, hits give low values 1.01 | locus YGL253W, strain hxk2, hits give low values 0.994 | locus YHR013C, strain ard1, hits give low values 0.947 | locus YHR027C, strain rpn1, hits give low values 0.982 | locus YHR030C, strain SLT2, hits give low values 0.951 | locus YHR079C, strain IRE1, hits give low values 0.964 | locus YHR142W, strain chs7, hits give low values 0.927 | locus YJL092W, strain hpr5, hits give low values 0.974 | locus YJL095W, strain BCK1 (second series), hits give low values 0.992 | locus YJL095W, strain BCK1, hits give low values 0.969 | locus YJL115W, strain asf1, hits give low values 0.974 | locus YJL129C, strain trk1, hits give low values 0.921 | locus YJL154C, strain vps35, hits give low values 0.995 | locus YJL164C, strain tpk1, hits give low values 0.97 | locus YJL166W, strain qcr8, hits give low values 0.99 | locus YJL187C, strain SWE1, hits give low values 0.992 | locus YJR066W, strain TOR1, hits give low values 0.928 | locus YKL160W, strain elf1, hits give low values 0.957 | locus YKR026C, strain gcn3, hits give low values 0.997 | locus YKR091W, strain srl3, hits give low values 0.991 | locus YLL001W, strain dnm1, hits give low values 0.986 | locus YLL026W, hits give low values 0.989 | locus YLL041C, strain sdh2, hits give low values 0.977 | locus YLR027C, strain aat2, hits give low values 0.978 | locus YLR113W, strain HOG1, hits give low values 0.983 | locus YLR221C, strain rsa3, hits give low values 0.962 | locus YLR258W, strain gsy2, hits give low values 1.01 | locus YLR262C, strain YPT6 (second series), hits give low values 0.912 | locus YLR320W, strain mms22, hits give low values 0.967 | locus YLR342W, strain FKS1, hits give low values 0.993 | locus YLR357W, strain rsc2, hits give low values 1.01 | locus YLR370C, strain arc18, hits give low values 0.981 | locus YLR384C, strain iki3, hits give low values 1 | locus YML120C, strain ndi1, hits give low values 0.959 | locus YMR058W, strain fet3, hits give low values 0.988 | locus YMR125W, strain sto1, hits give low values 0.984 | locus YMR129W, hits give low values 1 | locus YMR205C, strain PFK2, hits give low values 1.04 | locus YMR231W, strain pep5, hits give low values 1.01 | locus YNL071W, strain lat1, hits give low values 0.963 | locus YNL183C, strain NPR1, hits give low values 0.944 | locus YNL209W, strain ssb2, hits give low values 0.989 | locus YNL248C, strain rpa49, hits give low values 0.933 | locus YNL322C, strain KRE1 (second series), hits give low values 0.983 | locus YNR049C, strain mso1, hits give low values 0.986 | locus YOR001W, strain rrp6, hits give low values 0.923 | locus YOR070C, strain gyp1, hits give low values 0.987 | locus YOR080W, strain dia2, hits give low values 0.984 | locus YOR083W, strain WHI5, hits give low values 0.934 | locus YOR106W, strain vam3, hits give low values 0.94 | locus YOR231W, strain MKK1, hits give low values 0.97 | locus YOR265W, strain rbl2, hits give low values 0.989 | locus YOR270C, strain vph1, hits give low values 0.924 | locus YOR290C, strain snf2, hits give low values 0.927 | locus YPL051W, strain arl3, hits give low values 0.964 | locus YPL078C, strain atp4, hits give low values 0.951 | locus YPL106C, strain sse1, hits give low values 0.971 | locus YPL240C, strain hsp82, hits give low values 0.97 | locus YPL256C, strain CLN2, hits give low values 0.98
